Inconclusive results are not listed. A number with no mark means an inactive call. Activity calls are given as the source filed them. Calls follow the shape of the dose curve; as a rule, active = well fitted cell-killing curve with a large enough effect; inconclusive = small, poorly fitted or top-dose-only effect, or effect the other way; inactive = no such curve, though single readings can be large or run the other way.
test: Cell Viability - LYMP2-004 (AID 966); settings: LYMP2-004 lymphoblastoid cell viability, qHTS; series mostly up to 92.2 µM; activity change, negative = cytotoxicity: at the top concentration; also: nearly all actives have a fitted effect of over 65% in size;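 as to activity change, negative = cytotoxicity: plate controls were DMSO only for no effect and tetraoctylammonium bromide control for full effect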
Description: NIH Chemical Genomics Center [NCGC]
NIH Molecular Libraries Screening Centers Network [MLSCN]
National Institutes of Environmental Health Sciences [NIEHS]
National Toxicology Program [NTP]
We have developed a 1536-well cell-based assay for quantitative high throughput screening (qHTS) against a number of cell lines to determine in vitro cytotoxicity of small molecules. This particular assay uses a human lymphoblastoid cell line (LYMP2-004) purchased from Coriell Institute for Medical Research.
NCGC Assay Protocol Summary:
The CellTiter-Glo luminescent cell viability assay (Promega) is a homogeneous method to measure the number of viable cells in culture. The end point readout of this assay is based on quantitation of intracellular ATP, an indicator of metabolic activity, using the luciferase reaction. Luciferase catalyzes the oxidation of beetle Luciferin to oxyluciferin and light in the presence of ATP. The luminescent signal is proportional to amount of ATP present.
Using the CellTiter-Glo luminescent cell viability assay, the amount of cellular ATP was measured in the lymphoblastoid cell line with complete culture medium following compound treatment for 24 hours. The assay was performed in opaque white Kalypsys 1536-well plates. In the screen, tetraoctylammonium bromide was used as positive control. Library compounds were measured for their ability to cause acute toxicity in the cell line, as reflected by a decrease in intracellular ATP levels, in a concentration-dependent manner. […] AC50 values were determined from concentration-response data modeled with the standard Hill equation.
qHTS protocol for CellTiter Glo lymphoblastoid cellular assay
[Step] [Parameter] [Value] [Description]
1. Reagent; 5 uL; 2500 lymphoblastoid cells/well
2. Time; 5 hr; 37 C incubation
4. Controls; 23 nL; Tetraoctylammonium bromide 6.4pM to 92 uM
5. Time; 24 hr; 37 C incubation
6. Reagent; 5 uL; CellTiter Glo reagent
7. Time; 30 min; Room Temperature
8. Detection; Luminescence; Viewlux plate reader
Keywords: cell viability, cytotoxicity, lymphoblastoid cell line, luminescence, NTPHTS, NTPHTS_NCGC, NIEHS, DSSTox, MLSMR, MLSCN, NIH Roadmap, qHTS, NCGC
Potency is read from the fitted curve at half-maximal effect.

| SMILES | activity change, negative = cytotoxicity | Potency |
| --- | --- | --- |
| O=C(Cl)c1ccc([N+](=O)[O-])cc1 | -4.25% | – |
| Oc1ccc2c(c1)OCO2 | 14.6% | – |
| Cc1ccc(C(=O)O)cc1[N+](=O)[O-] | 9.23% | – |
| CCN(CC)c1ccc2c(C)cc(=O)oc2c1 | -16.5% | – |
| CC/C=C/C/C=C/C/C=C/CCCCCCCC(=O)OCC | – | 31.6 µM (active) |
| Cc1cccnc1 | 22.4% | – |
| c1ccncc1 | 13.3% | – |
| Nc1ccc2c(c1)C(=O)c1ccccc1C2=O | -11.5% | – |
| CC(CCC(=O)O)(c1ccc(O)cc1)c1ccc(O)cc1 | -0.612% | – |
| NC(=O)c1ccc([N+](=O)[O-])cc1 | -3.6% | – |
| CCCCC(CC)COCCCN (stereo not given) | -15% | – |
| CC(=O)OCc1ccc2c(c1)OCO2 | 11.1% | – |
| Nc1ccc(N)c(Cl)c1 | -29.2% | – |
| COc1ccc(C(=O)Nc2ccccc2)cc1[N+](=O)[O-] | -9.32% | – |
| Cc1cc2nc(N)sc2cc1C | -4.18% | – |
| C/C=C/C=C/C=O | – | 31.6 µM (active) |
| Cc1c(N)cccc1Cl | 14.6% | – |
| CCC(Cl)CC(Cl)C(Cl)C(Cl)C(Cl)C(C)Cl (stereo not given) | 7.37% | – |
| COc1cc(-c2ccc(N=C=O)c(OC)c2)ccc1N=C=O | 14.5% | – |
| Oc1ccc(O)c2c(O)cccc12 | – | 50.1 µM (active) |

| SMILES | activity change, negative = cytotoxicity | Potency |
| --- | --- | --- |
| c1ccc(SCCSc2ccccc2)cc1 | 3.87% | – |
| C1CCCNCC1 | -8.56% | – |
| N=C1C=CC(=C(c2ccc(N)cc2)c2ccc(N)cc2)C=C1 | – | 12.6 µM (active) |
| c1ccc(Nc2cccc3ccccc23)cc1 | 5.21% | – |
| C[Si](C)(C)Cl | -19.3% | – |
| O=C(O)/C=C/c1ccc(/C=C/C(=O)O)cc1 | 12.1% | – |
| CCCCC(CC)COP(=O)(OCC(CC)CCCC)OCC(CC)CCCC (stereo not given) | 10.2% | – |
| Cc1cc(-c2ccc(N=Nc3cc(S(=O)(=O)O)c4ccccc4c3N)c(C)c2)ccc1N=Nc1cc(S(=O)(=O)O)c2ccccc2c1N | -16.9% | – |
| O=[N+]([O-])c1ccc(F)cc1F | -32.3% | – |
| CCCCC(CC)COC(=O)COc1ccc(Cl)cc1Cl (stereo not given) | 2.91% | – |
| NC(=O)Nc1nc2ccccc2[nH]1 | -5.54% | – |
| Nc1cc([N+](=O)[O-])ccc1O | -3.7% | – |
| S=C(NC1CCCCC1)NC1CCCCC1 | 1.44% | – |
| CCCC(=O)OC(=O)CCC | 7.58% | – |
| O=C(O)c1ccc([N+](=O)[O-])cc1 | -8.34% | – |
| Cc1ccc2ccc3cccc4ccc1c2c34 | 7.41% | – |
| CCOC(=O)C1OC1c1ccccc1 (stereo not given) | -8.22% | – |
| CCCCCCN | 1.84% | – |
| CCCCCCCCC1CO1 (stereo not given) | 6.33% | – |
| Oc1cc2c(cc1O)[C@H]1c3ccc(O)c(O)c3OC[C@@]1(O)C2 | – | 31.6 µM (active) |
